Sampled rows, rich in hits. Any-hit rate of the full collection: about 3.7%.
Mtb bLac sens = beta-lactam sensitization of Mtb H37Rv; M. tuberculosis H37Rv growth with meropenem, percent inhibition; actives 0.27% (n = 330,000); AID 434955; inhibition, % at 25 µM; call rule not given here;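 note: growth measured after seven days incubation then overnight dye step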
GDH-TPI counter = inhibits GDH-TPI coupling enzymes, artifact for Mtb FBA screen; GDH-TPI coupled enzyme counterscreen, NADH absorbance; inhibition, % at 4.8 µM; actives 1.2% (n = 360,000); AID 588335; in the data active = inhibition above about 30%
FadD28 binding = M. tuberculosis FadD28 bisubstrate binding inhibition. FadD28 bisubstrate probe binding, fluorescence polarization. actives 0.22% (n = 360,000). inhibition, % at 12.5 µM. AID 588549; in the data active = inhibition above about 8.5%, passing the limit was not always enough; inconclusive = no clear call, values can overlap the other calls
FBA Mtb inh = inhibitors of M. tuberculosis fructose-bisphosphate aldolase; P9WQA3; purified M. tuberculosis FBA, fluorescence read-out; inhibition, % at 1 µM; actives 2.3% (n = 360,000); in the data active = inhibition above about 27%
Rv3671c protease = inhibits the M. tuberculosis serine protease Rv3671c; AID 2606; actives 0.048% (n = 320,000); inhibition, % at 5.96 µM; P9WHR9; in the data active = inhibition above about 38%;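 note: extracellular domain of Rv3671c used as enzyme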
Target sequence (P9WHR9 whole entry, looked up, the tested form may be a part): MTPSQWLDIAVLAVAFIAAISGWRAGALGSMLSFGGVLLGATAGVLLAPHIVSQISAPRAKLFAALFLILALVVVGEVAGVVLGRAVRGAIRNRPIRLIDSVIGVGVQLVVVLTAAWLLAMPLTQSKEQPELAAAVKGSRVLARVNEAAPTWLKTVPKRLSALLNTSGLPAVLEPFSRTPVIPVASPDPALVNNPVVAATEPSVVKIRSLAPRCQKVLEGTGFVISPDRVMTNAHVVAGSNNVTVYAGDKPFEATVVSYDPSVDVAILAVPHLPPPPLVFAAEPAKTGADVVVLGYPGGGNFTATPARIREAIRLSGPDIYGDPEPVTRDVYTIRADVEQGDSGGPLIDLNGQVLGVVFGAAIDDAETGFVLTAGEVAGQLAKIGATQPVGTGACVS
UGM FP inh = inhibitors of M. tuberculosis UDP-galactopyranose mutase; purified UGM, fluorescence polarization probe displacement; inhibition, % at 10 µM; actives 0.06% (n = 320,000); in the data active = inhibition above about 10%, passing the limit was not always enough; inconclusive = no clear call, values can overlap the other calls
Large screens that a line does not name were inactive.

Cc1nc2ccccn2c1C(=O)N/N=C/c1ccccc1Cl	none (no result: FadD28 binding)
CCOC(=O)CC(=O)CSc1nc(C)cc(C)c1C#N	none
Cc1ccc2nc(C)c(C(=O)N/N=C/c3cccs3)n2c1	GDH-TPI counter 36.6
CCc1cc(=O)oc2cc(C)cc(OCC(=O)NCCc3c[nH]c4ccccc34)c12	none
COc1cccc(-c2c(C(=O)N/N=C/c3ccncc3)nnn2-c2nonc2N)c1	none
NS(=O)(=O)c1ccc(N2N=C(c3ccc(Br)cc3)CC2c2ccc(F)cc2)cc1 (configuration not stated)	FBA Mtb inh active
COCC#Cc1ccc2c(c1)O[C@@H](CN(C)S(=O)(=O)c1cccc(F)c1)[C@@H](C)CN([C@H](C)CO)S2(=O)=O	none (no result: Mtb bLac sens, Rv3671c protease, UGM FP inh)
COc1cc(/C=C/c2ccc3cccc([N+](=O)[O-])c3n2)ccc1OCC(=O)O	GDH-TPI counter 45.5 (no result: Mtb bLac sens)
O=C(CCCN1C(=O)c2cccnc2C1=O)Nc1ccc(F)cc1Cl	FBA Mtb inh active (no result: FadD28 binding)
CC1(C)OC(=O)C(=CNc2cccc(O)c2)C(=O)O1	GDH-TPI counter 35
Cn1c(=O)c2cc(NC(=O)Nc3cccnc3)ccc2n1Cc1cccc(C(F)(F)F)c1	FadD28 binding inconclusive, FBA Mtb inh 114.4 (no result: Mtb bLac sens, Rv3671c protease, UGM FP inh)
CCCc1cc(=O)oc2cc(C)cc(OCC(=O)NC(Cc3c[nH]c4ccc(O)cc34)C(=O)O)c12 (configuration not stated)	none
O=C(Nc1ccc(/C=C/c2nc3ccccc3o2)cc1)c1ccc(F)cc1	GDH-TPI counter 33
O=C(NCc1cccnc1)/C(=C\c1ccc(-c2cccc(Cl)c2)o1)S(=O)(=O)c1ccccc1	GDH-TPI counter 41
Cn1c(O)c(C=NC2CCCCCC2)c(=O)[nH]c1=S	GDH-TPI counter 32
CCN(CC)Cc1c(O)ccc2c(=O)c(Oc3ccccc3OC)c(C)oc12	FBA Mtb inh active
COc1cc(/C=N/NC(=O)c2cc(-c3ccccc3OC(C)C)nc3ccccc23)ccc1O	GDH-TPI counter 40
CCCOc1ccc(-c2c(=O)n(O)c3ccccc3[n+]2[O-])cc1	none
C/C(=N/NC(=O)c1ccccn1)c1ccc(O)cc1	GDH-TPI counter 32
C[C@@H]1CN([C@@H](C)CO)C(=O)CCCn2nncc2CO[C@@H]1CN(C)C(=O)CCC(F)(F)F	none (no result: Mtb bLac sens, Rv3671c protease, UGM FP inh)
COc1ccc(C(C)(NC(C)=O)c2nc(-c3cnc4ccccc4c3)cs2)cc1 (configuration not stated)	none (no result: Mtb bLac sens, Rv3671c protease, UGM FP inh)
COc1ccc(CCNC(=O)C(C)n2nc(C)c3c(C)n(-c4ccc(C)cc4)nc3c2=O)c(OC)c1 (configuration not stated)	none
Nc1nonc1-n1nnc(C(=O)N/N=C/c2ccccc2Cl)c1-c1ccc2c(c1)OCO2	none
Cn1c(=NN=Cc2ccccc2OCCO)sc2ccccc21	GDH-TPI counter 32 (no result: Mtb bLac sens, Rv3671c protease, UGM FP inh)
O=C(/C=C/c1cccs1)Nc1cccnc1	GDH-TPI counter 32
O=C(O)C1C2CCC(O2)C1C(=O)Nc1ccc(Br)cc1F (configuration not stated)	none
C=CCOc1ccc(/C=C2\SC(=S)N(C(C(=O)O)c3ccccc3)C2=O)cc1 (configuration not stated)	FadD28 binding 14.0 (no result: Mtb bLac sens, Rv3671c protease, UGM FP inh)
CC1(C(=O)NS(=O)(=O)c2cccc(Cl)c2)CCN1C(=O)CCc1cccs1 (configuration not stated)	none (no result: Mtb bLac sens, Rv3671c protease, UGM FP inh)
COc1cccc(CC(=O)Nc2ccc(F)c(S(=O)(=O)N3CCOCC3)c2)c1	none (no result: Mtb bLac sens, Rv3671c protease, UGM FP inh)
CCN(CC)c1nc(N)c2c(N)nc3c(c2c1C#N)CC(c1ccccc1)O3 (configuration not stated)	none
COc1cc(NC(=O)CCCOc2ccc(Cl)cc2Cl)c(C(=O)O)cc1OC	none
COc1cccc(C(=O)OCCCOC(=O)c2cccc(OC)c2OC)c1OC	none
Cc1ccc(-c2cc(=O)[nH]c3ccccc23)cc1	none
COc1ccc(CC(N)c2csc(Nc3ccc(S(C)(=O)=O)cc3)n2)cc1 (configuration not stated)	none (no result: Mtb bLac sens, Rv3671c protease, UGM FP inh)
CC(C)CNC(=O)CSc1n[nH]c(=O)n1CCc1ccccc1	none
CCC1NC(C(=O)O)Cc2c1[nH]c1ccccc21 (configuration not stated)	FBA Mtb inh 47.2
Cn1c2ccsc2c2ncn(Cc3ccc(F)cc3)c(=O)c21	none (no result: UGM FP inh)
Cc1ccc2cc(C#N)c(NCc3ccco3)nc2c1	FBA Mtb inh 116
Cc1cc(/C=C2\C(=O)NN(c3ccccc3)C2=O)c(C)n1-c1ccccc1O	GDH-TPI counter 33.8
CCCc1nnc(NC(=O)c2oc3ccccc3c2COCC)s1	none (no result: Mtb bLac sens, Rv3671c protease, UGM FP inh)
Cc1ccc(C)c(SCC(=O)Nc2ccc(C)c(S(=O)(=O)N3CCOCC3)c2)c1	none
CSc1ccc(C(c2c(C(=O)O)[nH]c3ccccc23)c2c(C(=O)O)[nH]c3ccccc23)cc1	FadD28 binding 38.2

Source: PubChem BioAssay (several laboratories)
